Molecules are shown by their SMILES. A number with no mark means an inactive call.

NADPH oxidase 2 (Homo sapiens), sequence (P04839 whole entry, looked up): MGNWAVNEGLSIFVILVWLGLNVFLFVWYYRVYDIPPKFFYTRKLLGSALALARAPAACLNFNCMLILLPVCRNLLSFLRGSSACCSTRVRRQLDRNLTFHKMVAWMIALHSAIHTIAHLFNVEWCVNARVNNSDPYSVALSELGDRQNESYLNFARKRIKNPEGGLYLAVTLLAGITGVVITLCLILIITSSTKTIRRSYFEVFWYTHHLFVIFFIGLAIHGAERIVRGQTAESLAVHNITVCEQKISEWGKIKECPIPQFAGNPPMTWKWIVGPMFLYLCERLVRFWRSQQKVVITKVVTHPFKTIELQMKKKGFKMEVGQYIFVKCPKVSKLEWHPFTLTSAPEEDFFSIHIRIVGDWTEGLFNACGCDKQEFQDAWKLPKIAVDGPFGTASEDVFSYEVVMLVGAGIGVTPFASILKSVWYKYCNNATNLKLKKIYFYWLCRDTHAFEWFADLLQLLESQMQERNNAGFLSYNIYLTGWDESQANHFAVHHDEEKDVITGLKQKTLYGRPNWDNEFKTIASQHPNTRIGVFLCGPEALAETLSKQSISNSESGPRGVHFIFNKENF

The experiment concerns the target NADPH oxidase 2 (Homo sapiens) (UniProt P04839). The experiment can be described thus: NOX2-dependent H2O2 signal modulators, primary screen, NOX inhibitor project, cell-based, HEK293-NOX2, PMA-stimulated, Amplex Red fluorescence (AID 1159). Further: test concentration not given here. The note with it: 45 min, higher = more signal, called active from +8 up or from −8 down.
As to `CON=C(C)CCC(=O)OC[C@H]1O[C@H](C#Cc2ccccc2)C=C[C@@H]1Oc1ccc(C)cc1`, the z-score is -2.16.

On to `CC(C)(C)N1C(=O)[C@H]2[C@H]3[C@H](O)[C@H](O)CC(=NOC[C@@H](O)COCc4ccco4)[C@@H]3CC[C@H]2C1=O`, for which the z-score was 0.725. Turning to `CO[C@@H]1[C@H](O)CO[C@H]1C=Cc1ccccc1`, the z-score was -0.403. Turning to `CCN1C(=O)[C@H]2[C@H]3[C@H](O)[C@H](O)CC(=NOCC[C@@H]4C=C[C@H](OC(C)=O)[C@@H](COC(C)=O)O4)[C@@H]3CC[C@H]2C1=O`, the z-score was 0.0899. Turning to `CO[C@@H](C1CCCCC1)[C@@H](C)[C@H](OCc1cccc(Br)c1)[C@@H](C)CO`, the z-score is -0.787. Consider `CCOC(=O)CCN1C(=O)[C@H]2[C@H]3[C@H](O)[C@H](O)CC(=NOCC(C)C)[C@@H]3CC[C@H]2C1=O`, for which the z-score is 0.913. In the case of `CCOC(=O)CCN1C(=O)[C@H]2[C@H]3[C@H](O)[C@H](O)CC(=NO[C@@H]4O[C@H](CO)[C@@H](O)[C@H](O)[C@H]4O)[C@@H]3CC[C@H]2C1=O`, the z-score is -2.95.

For the compound `CO[C@H]1COC(=O)CC=C[C@@H](C)COC(=O)[C@H]2CCCN2C(=O)CC=C[C@H]1C`, the z-score was -0.166. For `CCOC(=O)[C@H](Cc1ccccc1)NC(=O)CCC1CC(OC(=O)NCc2cccc3ccccc23)CC2(CCCC(COC(=O)NCCc3ccccc3OC)O2)O1` (stereo partly specified) the value was 0.884. Regarding `Cc1ccc(S(=O)(=O)N[C@@H]2COC(=O)CC=C[C@@H](C)[C@H](NS(=O)(=O)c3ccc(C)cc3)COC(=O)[C@H](C)NC(=O)CC=C[C@H]2C)cc1`, the z-score is -6.49. For the compound `CCN1C(=O)[C@H]2[C@H]3[C@H](O)[C@H](O)CC(=NOCC=C(C)CCC=C(C)C)[C@@H]3CC[C@H]2C1=O`, the z-score is 1.56. With `O=C1[C@H]2[C@H]3[C@H](O)[C@H](O)CC(=NOC[C@@H](O)COCc4ccco4)[C@@H]3CC[C@H]2C(=O)N1Cc1ccccc1`, the z-score is -1.69. For `O=C1[C@H]2CCn3c(=O)n(-c4ccccc4)c(=O)n3[C@H]2[C@H](O)[C@@H]2O[C@H]12` the value was -1.3; for `CON=C[C@@H](OC)[C@H](C)C=CCC(=O)OC`, 0.592. Next, `CC(C)=CCCC(C)=CCON=C1C[C@@H](O)[C@@H](O)[C@@H]2[C@@H]3C(=O)N(Cc4ccc5c(c4)OCO5)C(=O)[C@@H]3CC[C@@H]12`: -1.3. Turning to `CC(=O)OC[C@H]1O[C@H](CC=NO[C@@H](C)c2cc(-c3c(C)cc(C)cc3C)no2)C=C[C@@H]1OC(C)=O`, the z-score is -1.27. As for `COc1ccc(-c2cnnc(CCCn3ccnc3-c3ccccc3)n2)cc1`, the z-score was 1.27. `O=C1C2=CC[C@H]3C(=O)N(c4ccc(F)cc4F)C(=O)[C@H]3[C@H]2[C@H](O)[C@@H]2O[C@H]12`: the z-score is 0.0832. Regarding `COC(=O)CC=C[C@@H](C)[C@@H](C=NOC[C@@H](O)COCc1ccco1)OC`, the z-score was -0.499. For `COC(=O)[C@H](C)NC(=O)CCC1CC(OC(=O)NCc2cccc3ccccc23)CC2(CCCC(COC(=O)NCCCN3CCCC3=O)O2)O1` (stereo partly specified) the value was -0.383; for `CCOC(=O)[C@H](CC(C)C)NC(=O)CCC1CC(OC(=O)NCc2ccc3c(c2)OCO3)CC2(CCCC(COC(=O)NCCc3ccccc3OC)O2)O1` (stereo partly specified), 0.0807. Consider `CO[C@@H](C(C)C)[C@@H](C)C1OC(=O)CC1O` (stereo partly specified), for which the z-score is 1.29. Next, `Cc1ccc(C(C)C)n1C(=O)OC(C)(C)C`: -0.137; `CCOC(=O)[C@H](Cc1ccccc1)NC(=O)CCC1CC(OC(=O)NCc2ccc3c(c2)OCO3)CC2(CCCC(COC(=O)NCCOc3ccccc3)O2)O1` (stereo partly specified): 0.339; `CSCC[C@@H]1NC(=O)CC=C[C@@H](C)COC(=O)[C@H](C)COC1=O`: -1.01. On to `CO[C@H]1COC(=O)CCC[C@H](C)[C@@H](OC)COC(=O)CC=C[C@@H]1C`, for which the z-score is -0.123.

As for `CC(C)[C@@H](OCc1ccccc1)[C@H](C)C=NO[C@@H](C)c1cn([C@H](CO)Cc2ccccc2)nn1`, the z-score was -1.07.

For the compound `CCN1C(=O)[C@H]2[C@@H]3C(=CC[C@H]2C1=O)C(=O)[C@H]1O[C@H]1[C@H]3O`, the z-score was 0.428.

As for `CC(C)=CCCC(C)=CCON=C1C[C@@H](O)[C@@H](O)[C@@H]2[C@@H]3C(=O)N(C4CCCCC4)C(=O)[C@@H]3CC[C@H]12`, the z-score was -0.693. On to `C=CC[C@@H]1C=C[C@H](ON=C[C@@H](NS(=O)(=O)c2ccc(C)cc2)[C@H](C)C=CCC(=O)OC)[C@@H](CO)O1`, for which the z-score is -0.0272.

`COC(=O)[C@H](C)NC(=O)CCC1CC(OC(=O)NCCc2ccc(F)cc2)CC2(CCCC(COC(=O)NCCOc3ccccc3)O2)O1` (stereo partly specified): the z-score was 0.749. Take `CO[C@@H]1COC(=O)[C@H](COCc2ccccc2)NC(=O)CC=C[C@@H](C)[C@H](OC)COC(=O)[C@@H](C)NC(=O)CC=C[C@H]1C`: the z-score was -0.74. Take `CC(CCC(=O)OC[C@H]1O[C@H](C#Cc2ccccc2)C=C[C@@H]1Oc1ccc(C)cc1)=NOC[C@@H](C)[C@H](OCc1ccccc1)C(C)C`: the z-score was 1.21. `COC(=O)[C@H](C)NC(=O)CC=C[C@@H](C)[C@@H]1C=C[C@H](O)[C@@H](CO)O1`: the z-score is 0.534. On to `C=CC[C@@H]1C=C[C@H](ON=C(C)CCN2CCCc3nc(C)c(C)cc32)[C@@H](CO)O1`, for which the z-score is -0.297.

With `O=C1C=C[C@@H](O)[C@@H]2[C@@H]3C(=O)N(Cc4ccccc4)C(=O)[C@@H]3CC[C@@H]12`, the z-score was 0.808.

The values are drawn from PubChem BioAssay.
